# Source: PubChem BioAssay
# Epigenetic derep: derepresses silenced GFP reporter in murine cells; murine LDR cells, GFP reporter derepression, 30 h; Potency, µM (doses to about 53.9 µM), for the others: top-dose GFP activation, actives largely listed as activators; actives 0.2% (n = 280,000); AID 1865; note: % of control where 0% means no effect; nearly all actives have a fitted effect of over 60% in size
#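 Murine LDR cells carrying a silenced, genomically integrated CMV-driven GFP reporter were exposed to compound for 30 hours at 37 C. After PBS washes, GFP-positive cells (20–120 um objects) were counted by laser-scanning microplate cytometry.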
# RORg inh: ROR gamma (mouse) transcription inhibition | P51450 | Drosophila S2 Gal4-RORgamma UAS-luciferase reporter, 20 h | Potency, µM (titrated, usually from 53.6 µM), without a hit: at the highest dose activity change, negative = inhibition, actives largely listed as inhibitors | actives 5.4% (n = 310,000); note: % is set by controls: 0 for no effect and ±100 for the full control effect; nearly all actives have a fitted effect of over 60% in size
#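 Using a luciferase readout, inhibitors were identified by reduced reporter activity in Drosophila cells coexpressing a copper-inducible Gal4–ROR gamma fusion and UAS-driven Photinus luciferase, incubated 20 hr after 700 uM copper sulfate.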
# Sfp PPTase inh: inhibitors of Bacillus subtilis Sfp phosphopantetheinyl transferase. Q9F4F7. Biochemical Sfp PPTase activity, qHTS. Potency, µM, inactives show largest response in the series, negative = inhibition, hits mostly inhibitors. actives 3.5% (n = 310,000). AID 1490;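 note: the enzyme is Sfp with the accession as filed and its product quenches rhodamine fluorescence; 0% = enzyme reaction without inhibitor and -100% = no enzyme wells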
#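 After 15 min at room temperature with compound, 15 nM Sfp received 5 uM rhodamine-CoA plus 12.5 uM BHQ-2-ybbR (50 mM Hepes pH 7.6, 10 mM MgCl2). Rate came from the fluorescence difference over 30 min, ex 525/em 598 nm.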
# PINK1 modulator: PINK1 expression modulation; PINK1 immunofluorescence, high-content cytometry, 24 h; Potency, µM (titrated, usually from 76.6 µM), inactives show at the top dose activation (PINK1 increase), most hits filed as activators; actives 0.2% (n = 410,000); active = well fitted activation curve with a large enough effect; inconclusive = small, poorly fitted or top-dose-only effect; cell line not stated here; note: % of control where 0% means no effect; nearly all actives have a fitted effect of over 65% in size
#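 Compound titrations (5 concentrations, 24 h) on a stable cell line; DMSO and CCCP controls. Endpoint: fixed-cell PINK1 immunofluorescence with mitochondrial, cell and nuclear markers, scanned by microplate cytometer.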
# ClpP mod: qHTS Assay for Activators of ClpP | ATP-dependent Clp protease proteolytic subunit (Bacillus subtilis (strain 168)), P80244 | purified B. subtilis ClpP, FRET peptide cleavage, 20 min | Potency, µM (highest dose often 57.5 µM), without a hit: at the highest dose activity change, negative = active | actives 1.9% (n = 340,000) | AID 651965, 2013; active = well fitted falling curve with a large enough effect; inconclusive = small, poorly fitted or top-dose-only effect; inactive = no such curve, though single readings can be large or run the other way; note: the source files actives as falling curves though it sought activators and does not explain the sign; nearly all actives have a fitted effect of over 65% in size
#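 ClpP 10 microg/mL final, pH 8 Tris/KCl buffer with BSA, glycerol, Tween-20; compound pinned in; FRET-FV substrate; RT 20 min; Ex320/Em430; ΔFRET vs ADEP 5.8 microM, DMSO, no enzyme.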
# Gal4-VP16 FLuc: inhibits Gal4-VP16 luciferase reporter, ROR gamma counter-screen; Drosophila S2 Gal4-VP16 UAS-luciferase, luminescence, 20 h; Potency, µM (doses to about 53.6 µM), for inactives: top-dose activity, negative = inhibition, actives largely listed as inhibitors; actives 3.5% (n = 310,000);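 note: Gal4-VP16 expression switched on by copper sulfate through the metallothionein promoter; % is set by controls: 0 for no effect and ±100 for the full control effect; nearly all actives have a fitted effect of over 50% in size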
# Starred values were filed as active, the others as inactive; u = inconclusive; x = not tested or not shown; [ ] = another dose, or the depositor's remark. Rows were chosen to be rich in hits. Some 8.1% of all compounds tested hit in one or more screens of this group. Unless noted, calls come from the whole dose curve; as a rule, active = well fitted curve in the direction sought with a large enough effect; inconclusive = small, poorly fitted or top-dose-only effect, or another doubt; inactive = no such curve, though single readings can be large; an effect the other way counts as inactive or inconclusive. Potency is the fitted concentration of half-maximal effect.
SMILES,Epigenetic derep,RORg inh,Sfp PPTase inh,PINK1 modulator,ClpP mod,Gal4-VP16 FLuc
C/C=C1/C[C@@H](C)[C@@](C)(O)C(=O)OCC2=CCN3CC[C@@H](OC1=O)[C@@H]23,x,-24%,10%,x,x,-9%
c1ccc2c(c1)c1cc[n+]2CCCCC[n+]2ccc(c3ccccc32)NCCCCCN1,x,-31%,-10%,x,x,-12%
Cc1cccc2c1=NC(=O)/C(=C/c1c(O)[nH]c(=O)[nH]c1=O)C=2,-1%,14%,50µM*,-1%,13µM*,-9%
CCCCn1c(O)c(C=NCc2ccc3c(c2)OCO3)c(=O)[nH]c1=O,2%,-21%,50µM*,5%,0%,u
CC(CCC(=O)O)C1CCC2C3C(=O)C[C@@H]4CC(=O)CC[C@@]4(C)C3CC(=O)[C@]12C (stereo partly specified),-3%,-19%,7%,3%,x,9%
O=C(Oc1ccccc1)N1CCC[C@@]2(CCN(Cc3cc(C(F)(F)F)cc(C(F)(F)F)c3)C2)C1,x,20%,10%,0%,x,1%
CC(=O)CC(c1ccccc1)c1c(O)c2cc(O)ccc2oc1=O (stereo unspecified),x,-2%,u,x,x,-9%
CCCCC/C=C\C/C=C\CCCCCCCC(=O)NCCCC(=O)O,0%,-15%,30%,x,x,-1%
COC(=O)C(C)Oc1cc(C)cc2oc(=O)c3c(c12)CCC3 (stereo unspecified),-1%,-35%,-3%,4%,53%,26%
COC(=O)C1=Nc2ccccc2/C1=C\c1c(O)n(-c2ccc(Br)cc2)c(=O)[nH]c1=O,0%,u,45µM*,0%,-1%,u
Clc1ccc(CNCCc2ccc3c(c2)OCO3)cc1,x,-19%,u,6%,x,2%
N#C/C(=C\c1ccc(O)c(O)c1)C(N)=S,0%,29%,0.18µM*,x,x,1%
C=CCOC(C)=O,x,9%,x,x,x,3%
NCC#Cc1ccccc1,17%,x,x,x,x,x
CNc1ccc2oc(C[C@@H]3OC4(CC[C@@H]3C)O[C@H](C(C)C(=O)c3ccc[nH]3)[C@H](C)C[C@H]4C)nc2c1C(=O)O (stereo partly specified),-2%,1.8µM*,17%,x,x,x
Cc1cccc(N2C(=O)NC(=O)/C(=C/c3ccc(-c4ccc(C(=O)O)c(Cl)c4)o3)C2=O)c1,4%,0%,45µM*,x,x,-2%
COc1ccccc1C=C1C(=O)NC(=S)NC1=O,x,x,x,-2%,-3%,x
CCOP(=O)(OCC)c1ccc(OP(=O)(c2cccc([N+](=O)[O-])c2)c2cccc([N+](=O)[O-])c2)cc1,1%,28%,15%,2%,35µM*,-10%
CCC1(C)CC(C(N)=S)CCO1 (stereo unspecified),4%,-4%,4.5µM*,0%,1%,-1%
CC(C)OCCCNC(=O)c1c(N)n(CC2CCCO2)c2nc3ccccc3nc12 (stereo unspecified),-20%,13%,-11%,-2%[38.3 µM],14µM*,-8%
CCN(CC)C(=O)c1ccc(NC(=O)COc2ccc(-c3nn(C)c(=O)c4ccccc34)cc2)cc1,0%,8%,7%,2%,-8%,0%
O=C1NC(=O)N(c2ccc3c(c2)OCO3)C(=O)/C1=C\c1ccsc1,-1%,-22%,35µM*,4%,-1%,2%
C=C[C@@H]1CN2CC[C@H]1C[C@H]2[C@H](O)c1ccnc2ccccc12,x,3%[10 µM],18%,x,x,-9%
COC(=O)CCC(=O)Nc1sc(Cc2ccccc2)c(C)c1C(N)=O,1%,29%,3.2µM*,0%,x,-2%
CCCCCCC(=O)N/N=C/c1c(O)n(C(C)CC)c(=S)[nH]c1=O (stereo unspecified),0%,10µM*,22%,2%,0%,u
CCCCC(C#N)(Cn1cncn1)c1ccc(Cl)cc1 (stereo unspecified),x,31%,5%,x,x,0%
Cc1ccc(-c2n[nH]c(=S)n2-c2ccccc2)cc1,4%,u,79µM*,-1%,u,u
